Measured values from PubChem BioAssay (NCI).
The panel holds about 83,000 compounds, 20% with a hit somewhere; the sample as a whole holds those more often.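 The test compound was applied at a single concentration to cells in 96-well plates for 48 hours, and percent growth was recorded.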 Calls of active or inactive are those of the source. Rule for the calls: active = growth percent below 10; inactive = the rest.

Assays:
Test in all cases: NCI-60 one-dose screen, 48 h (100 = growth as untreated, 0 = no growth, -100 = all killed)
Conditions in all cases: 10 µM
NCI-H23 lung = tested on: NCI-H23 lung
NCI-H226 lung = tested on: NCI-H226 lung
NCI-H322M lung = tested on: NCI-H322M lung
HOP-62 NSCLC = tested on: HOP-62 NSCLC
NCI-H460 lung = tested on: NCI-H460 lung
NCI-H522 lung = tested on: NCI-H522 lung
A549/ATCC NSCLC = tested on: A549/ATCC NSCLC
786-0 renal = tested on: 786-0 renal
COLO 205 colon = tested on: COLO 205 colon
DU-145 prostate = tested on: DU-145 prostate
K-562 leukemia = tested on: K-562 leukemia
MALME-3M melanoma = tested on: MALME-3M melanoma
MDA-MB-231 breast = tested on: MDA-MB-231 breast
RXF 393 renal = tested on: RXF 393 renal
SF-268 CNS = tested on: SF-268 CNS
SF-295 CNS = tested on: SF-295 CNS
SF-539 CNS = tested on: SF-539 CNS
UACC-257 melanoma = tested on: UACC-257 melanoma
M14 melanoma = tested on: M14 melanoma
HCT-15 colon = tested on: HCT-15 colon

Measured: growth

CCN1CCN(c2nc3ccccc3c3c(=O)c4ccccc4sc23)CC1
inactive: NCI-H23 lung 64.2% | NCI-H226 lung 49.5% | NCI-H322M lung 68.4% | HOP-62 NSCLC 39.4% | NCI-H460 lung 20% | NCI-H522 lung 35.4% | A549/ATCC NSCLC 31% | 786-0 renal 47% | COLO 205 colon 10.7% | DU-145 prostate 33% | K-562 leukemia 12.8% | MALME-3M melanoma 52.5% | RXF 393 renal 29.8% | SF-268 CNS 45.6% | SF-295 CNS 24.6% | SF-539 CNS 48% | UACC-257 melanoma 73.9%
active: MDA-MB-231 breast -2.38% | M14 melanoma -18.5%

CCOC(=O)N/N=C\C(C)=N\NC(=O)OCC
inactive: NCI-H23 lung 101% | NCI-H226 lung 119% | NCI-H322M lung 89.5% | HOP-62 NSCLC 96.3% | NCI-H460 lung 102% | NCI-H522 lung 89.2% | A549/ATCC NSCLC 92.6% | 786-0 renal 101% | COLO 205 colon 114% | DU-145 prostate 106% | K-562 leukemia 98.7% | MALME-3M melanoma 84.5% | MDA-MB-231 breast 111% | RXF 393 renal 125% | SF-268 CNS 105% | SF-295 CNS 90.9% | SF-539 CNS 99.9% | UACC-257 melanoma 92.6% | M14 melanoma 100% | HCT-15 colon 99.5%

CCOC(=O)C1CCc2c(ccc3ccccc23)N1CCC#N (centres undefined)
inactive: NCI-H23 lung 89.7% | NCI-H226 lung 98.7% | NCI-H322M lung 85.7% | HOP-62 NSCLC 101% | NCI-H460 lung 109% | NCI-H522 lung 93.3% | A549/ATCC NSCLC 104% | 786-0 renal 100% | COLO 205 colon 119% | DU-145 prostate 111% | K-562 leukemia 55.5% | MALME-3M melanoma 80.2% | MDA-MB-231 breast 91.5% | RXF 393 renal 89% | SF-268 CNS 113% | SF-295 CNS 88% | SF-539 CNS 110% | UACC-257 melanoma 104% | M14 melanoma 93.3%

FC(F)(F)c1ccc(-c2cnc(Cl)nc2N2CCC3(CC2)OCCO3)cc1
inactive: NCI-H23 lung 94.9% | NCI-H226 lung 94.4% | NCI-H322M lung 91.7% | HOP-62 NSCLC 97.2% | NCI-H460 lung 100% | NCI-H522 lung 63.2% | A549/ATCC NSCLC 90.2% | 786-0 renal 95.5% | COLO 205 colon 93.2% | DU-145 prostate 95.5% | K-562 leukemia 93.2% | MALME-3M melanoma 78.4% | MDA-MB-231 breast 102% | RXF 393 renal 105% | SF-268 CNS 93.5% | SF-295 CNS 89.7% | SF-539 CNS 99.3% | UACC-257 melanoma 106% | M14 melanoma 96.6%

N#CSCC1CC(O)(c2ccccc2)CC(c2ccc(Cl)cc2)O1 (centres undefined)
active: NCI-H522 lung 4.64% | MALME-3M melanoma 7.26% | RXF 393 renal 9.83% | M14 melanoma 9.35%
inactive: NCI-H23 lung 35.6% | NCI-H226 lung 89.3% | NCI-H322M lung 52.4% | HOP-62 NSCLC 75.1% | NCI-H460 lung 37.2% | A549/ATCC NSCLC 68.5% | 786-0 renal 37% | COLO 205 colon 59.2% | DU-145 prostate 33% | K-562 leukemia 44.8% | MDA-MB-231 breast 60.8% | SF-268 CNS 34.6% | SF-295 CNS 46.6% | SF-539 CNS 58.8% | UACC-257 melanoma 87.8% | HCT-15 colon 58.8%

COc1ccc(-c2nn(-c3cccc(NC(=O)c4ccc(N5CCOCC5)c(C(F)(F)F)c4)c3)cc2-c2ccncc2)cc1Cl
active: SF-295 CNS 9.97%
inactive: NCI-H23 lung 83.2% | NCI-H226 lung 83.6% | NCI-H322M lung 80.3% | HOP-62 NSCLC 73.7% | NCI-H460 lung 62.1% | NCI-H522 lung 41% | A549/ATCC NSCLC 54.7% | 786-0 renal 37.9% | COLO 205 colon 54.6% | DU-145 prostate 91.8% | K-562 leukemia 23.6% | MALME-3M melanoma 48.7% | MDA-MB-231 breast 66.4% | RXF 393 renal 18.7% | SF-268 CNS 70.7% | SF-539 CNS 41% | UACC-257 melanoma 67.8% | M14 melanoma 65%

COc1ccc(-c2nc(-c3nc4ccc(OC)cc4[nH]3)cc3c2[nH]c2ccccc23)cc1
inactive: NCI-H23 lung 55% | NCI-H226 lung 65.3% | NCI-H322M lung 48.2% | HOP-62 NSCLC 53.9% | NCI-H522 lung 45.2% | A549/ATCC NSCLC 12.9% | 786-0 renal 37.4% | COLO 205 colon 31.3% | DU-145 prostate 19.9% | K-562 leukemia 16.2% | MALME-3M melanoma 58.6% | MDA-MB-231 breast 59.5% | RXF 393 renal 43% | SF-268 CNS 48.8% | SF-539 CNS 51.6% | UACC-257 melanoma 70.5% | M14 melanoma 34.7%
active: NCI-H460 lung 2.46% | SF-295 CNS -13.1%

CSC1=NCCCC1
inactive: NCI-H23 lung 112% | NCI-H226 lung 97.3% | NCI-H322M lung 113% | HOP-62 NSCLC 112% | NCI-H460 lung 108% | NCI-H522 lung 102% | A549/ATCC NSCLC 102% | 786-0 renal 111% | COLO 205 colon 113% | DU-145 prostate 118% | K-562 leukemia 104% | MALME-3M melanoma 109% | MDA-MB-231 breast 123% | RXF 393 renal 108% | SF-268 CNS 109% | SF-295 CNS 110% | SF-539 CNS 111% | UACC-257 melanoma 100% | M14 melanoma 108% | HCT-15 colon 101%

CNc1ccc(CSc2ccc(C)cc2)cc1
active: NCI-H522 lung 4.69%
inactive: NCI-H23 lung 91.2% | NCI-H226 lung 32.8% | NCI-H322M lung 88.9% | HOP-62 NSCLC 90.4% | NCI-H460 lung 80.8% | A549/ATCC NSCLC 42.4% | 786-0 renal 31.6% | COLO 205 colon 86.4% | DU-145 prostate 90.8% | K-562 leukemia 119% | MALME-3M melanoma 94.4% | MDA-MB-231 breast 33.4% | RXF 393 renal 64.2% | SF-268 CNS 69.6% | SF-295 CNS 103% | SF-539 CNS 56.3% | UACC-257 melanoma 93% | M14 melanoma 84.7%
